# Active and inactive are the calls of the source. The calls were made as follows: active = hit-call score of the fitted dose curve at least 0.9, where 1 is the maximum; inactive = score below 0.9.
# Read-out: Urokinase-type plasminogen activator receptor (uPAR), PLAUR (gene 5329)
# Test: BSK_CASM3C_uPAR: BioMAP Diversity Plus: CASM3C Assay for Urokinase-type plasminogen activator receptor (uPAR) Biomarker Activity (AID 2283054);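 also: cell-surface uPAR protein level quantified by ELISA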
# Settings: primary human coronary artery smooth muscle cells; actives raise or lower the signal
SMILES,outcome,AC50
CCC(C)(CC)c1cc(NC(=O)c2c(OC)cccc2OC)on1,inactive,
Nn1cnnc1,inactive,
CCCCCCCCOC(=O)c1ccccc1C(=O)OCCCCCCCC,inactive,
Clc1ccc(Cl)cc1,inactive,
Cc1ccccc1O,inactive,
Cc1cc(-c2ccc(N)c(C)c2)ccc1N,inactive,
CC#Cc1cc(C)nc(Nc2ccccc2)n1,inactive,
CO/C=C(/C(=O)OC)c1ccccc1COc1cccc(C(F)(F)F)n1,inactive,
ClC1=C(Cl)[C@]2(Cl)[C@@H]3[C@@H](Cl)[C@H]4O[C@H]4[C@@H]3C1(Cl)C2(Cl)Cl,inactive,
C=CC(=O)NCNC(=O)C=C,inactive,
CCCCCCCCCc1ccc(O)cc1,,38.2 µM (active)
N#Cc1ccc(N(CC(N)=O)CC(F)(F)F)cc1C(F)(F)F,inactive,
CCC(C)(c1ccc(O)cc1)c1ccc(O)cc1,inactive,
O=C(N[C@H]1CN2CCC1CC2)c1cc2ccoc2cn1,inactive,
ClC1=C(Cl)[C@]2(Cl)[C@@H]3[C@@H]4C[C@@H]([C@H]5O[C@@H]45)[C@@H]3[C@@]1(Cl)C2(Cl)Cl,inactive,
O=C(NC(=O)c1cc(F)c(F)cc1Cl)Nc1cc(F)ccc1N1CCC(C(=O)O)CC1,inactive,
O=S(=O)(O)C(F)(F)C(F)(F)C(F)(F)C(F)(F)C(F)(F)C(F)(F)F,inactive,

SMILES,outcome,AC50
C1CC2OC2CC1C1CO1 (stereo not drawn),inactive,
ClC1=C(Cl)[C@]2(Cl)[C@@H]3[C@H]4C[C@H]([C@@H]5O[C@H]45)[C@@H]3[C@@]1(Cl)C2(Cl)Cl,inactive,
C[C@]12CCC(=O)C=C1CC[C@@H]1[C@@H]2CC[C@]2(C)C(=O)CC[C@@H]12,inactive,
CCC(C)c1cc([N+](=O)[O-])cc([N+](=O)[O-])c1O (stereo not drawn),,31.3 µM (active)
CCC(=O)O[C@H]1CC[C@H]2[C@@H]3CCC4=CC(=O)CC[C@]4(C)[C@H]3CC[C@]12C,inactive,
Clc1ccc(C(Cl)(Cl)Cl)cc1,inactive,
Oc1ccc(Cl)cc1Cl,inactive,
C[C@]12CCC(=O)C=C1CC[C@@H]1[C@@H]2CC[C@@]2(C)[C@H]1CC[C@]2(C)O,inactive,
CC(C)C(=O)OCC(C)(C)C(OC(=O)C(C)C)C(C)C (stereo not drawn),inactive,
O=NN(c1ccccc1)c1ccccc1,inactive,
Oc1ccc(C(c2ccc(O)cc2)(C(F)(F)F)C(F)(F)F)cc1,inactive,
CCCCCCOC(=O)c1ccccc1C(=O)OCCCCCC,inactive,
Sc1ccccc1,inactive,
Clc1ccc(C(c2ccccc2Cl)C(Cl)(Cl)Cl)cc1 (stereo not drawn),,25.6 µM (active)
c1cc2ccc3cccc4ccc(c1)c2c34,inactive,
CCCN(CCC)N=O,inactive,

# From PubChem BioAssay (EPA / NIEHS)
